The full list was thinned out, with hits kept by preference.
Dicer inh – human Dicer pre-microRNA cleavage inhibition | Q9UPY3 | cat-ELCCA pre-miR-21 Dicer processing, chemiluminescence; active compounds read high | z-score at 25 µM | hit rate 6% among 47,000 | AID 1347074; in the data active = z-score above about 3, passing the limit was not always enough;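 note: plate controls were vehicle for no effect and no enzyme for full effect; higher signal means more uncleaved substrate so more Dicer inhibition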
* marks the source's active call; other numbers are inactive results.

SMILES	Dicer inh
Cc1cc(C)c(C#N)c(Sc2ncnc3c2sc2nc(C)cc(C)c23)n1	1.2
Cn1c(SCC(=O)c2c[nH]c3ccccc23)nnc1-c1cccs1	2.6
COC(=O)CCS(=O)(=O)c1ccc(Br)cc1	2.1
N#CC(=C1SCCCCS1)S(=O)(=O)c1ccccc1	0.11
NS(=O)(=O)c1ccc(NC(=O)CCCC(=O)O)cc1	1.3
Cc1c(S(=O)(=O)Nc2ccc(N3CCCCC3)cc2)sc2ccc(Cl)cc12	1.9
Cc1cc(C)nc(NCc2ccc(Cl)cc2)n1	-0.02
COc1cc(C(=O)c2cc(Cl)ccc2N)ccc1O	3.8*
CCCSc1ccc2c3c(cccc13)C(=O)N(c1ccccc1)C2=O	-1.1
O=[N+]([O-])C1=Cc2cc(Cl)ccc2OC1c1ccccc1Cl (stereo not drawn)	4*
O=C1CC(c2ccc(F)cc2)Cc2nc(NC3CCCC3)ncc21 (stereo not drawn)	2.7
Fc1cccc(NC(=S)NN=C2CCCCCC2)c1	4.2*
COc1ccc(/C=C2N=C(/C=C/c3ccccc3)OC/2=O)cc1	4.4*
CCOC(=O)CCCN1C(=O)c2cccc3cccc(c23)C1=O	5.3*
CCN1CCN(CC(=O)Nc2sc3c(c2C(N)=O)CCCC3)CC1	1.1
CCOC(=O)c1sc2sc(C(=O)OCC)c(C(C)(C)C)c2c1N	-0.53
CC1CCN(c2nc3ccccc3nc2SCC(=O)NC2CC2)CC1	3.1*
CC(C)(C)SC(=S)SCC(=O)c1cc2cc(Br)ccc2o1	-1.6
O=C(O)CSCC(=O)Nc1ccccn1	8.4
CCOC(=O)c1cc2cc(OCc3ccccc3)ccc2n1C(=O)c1ccccc1C(=O)O	3.1*
CC1(C)CC(=O)C2=C(C1)Nc1ncnn1C2c1cccc(O)c1 (stereo not drawn)	-0.16
O=C(Cn1cnc2c(cnn2-c2ccccc2)c1=O)c1ccc(Cl)cc1	-0.65
CCc1nccn1S(=O)(=O)c1cc(Cl)ccc1OC	0.64
Cc1ccc(O)c(C2Nc3c(C)cccc3-c3cc(C)nn32)c1 (stereo not drawn)	5.7*
C=CCn1c(CSc2nc(-c3ccccc3)cn2-c2ccc(OC)cc2OC)n[nH]c1=S	3.4*
SMILES	Dicer inh
CSC(N)=Nc1cc(Cl)ccc1Cl	2.2
COC(=O)C1C2C=CC3(CN(Cc4ccc(C)cc4)C(=O)C13)O2 (stereo not drawn)	1.1
CNC(=O)c1cccc2cccc(Sc3ccccc3C(=O)O)c12	25*
O=C(c1ccc(Br)cc1)C(C(=O)N1CCCCC1)n1ccccc1=O (stereo not drawn)	3.3*
Cc1ccc2nc3sc(C(=O)O)cc3cc2c1	0.3
O=C1CC(c2ccco2)Cc2nc(N3CCN(Cc4ccc5c(c4)OCO5)CC3)ncc21 (stereo not drawn)	0.62
O=c1c(Oc2ccccc2Br)c(C(F)(F)F)oc2cc(O)ccc12	1
O=c1[nH]c2ccsc2c(=O)n1CCO	3.2*
O=S(=O)(Cc1cc2c(F)c(F)c(F)c(F)c2o1)c1cccc(C(F)(F)F)c1	0.96
CCOC(=O)c1nn(-c2ccccc2)c(=O)c2c(N)c(C#N)c(-c3ccccc3)cc12	-1.2
CN/C(=C/[N+](=O)[O-])NCCSCc1ccc(CN(C)C)o1	8.5
COc1ccc(C2NC(=O)c3c(sc4c3CCCC4)N2)cc1 (stereo not drawn)	-1.2
Cc1csc2c(=O)sc(NC(=O)c3ccco3)nc12	0.15
NN/C(=N\S(=O)(=O)c1ccc(-n2nc(C(F)(F)F)cc2-c2cccs2)cc1)N1CCCC1	-1.8
Cc1cc(C)c2c3c(oc2n1)C(=O)N(c1ccc(F)cc1)CC(=O)N3	-0.9
CSc1nc2cc(C)nn2c(-c2ccc(C(C)(C)C)cc2)c1C#N	2.6
CN1c2ccc(Cl)cc2C(=O)NC1c1ccc(C#N)cc1 (stereo not drawn)	0.45
O=C(CSc1nc2ccccc2s1)N1CCc2c([nH]c3ccccc23)C1C(F)(F)F (stereo not drawn)	-1.8
COc1ccc2cc(-c3ccn[nH]3)ccc2c1	-1.1
Cc1sc2c(c1C)CN(C(C)(C)C)CN2C(=O)c1ccccc1	-1
NC(=S)NN=C1C2CC3CC(C2)CC1C3	-0.91
C/C(=N\O)c1ccn(S(=O)(=O)c2ccccc2)c1	0.27
C=CCOC(=O)C1=C(C)NC2=C(C(=O)CCC2)C1c1ccccc1Cl (stereo not drawn)	0.08
O=C(COC(=O)c1cccc2cccc(I)c12)c1ccc(Br)cc1	-0.7
CC(=O)Nc1ccc(N2C(=O)C3C4c5ccccc5C(c5ccccc54)C3(C)C2=O)cc1 (stereo not drawn)	1.5
SMILES	Dicer inh
O=C1c2oc3ccccc3c(=O)c2C(c2cccc(Br)c2)N1c1ccccn1 (stereo not drawn)	0.01
CC(C)(C)S(=O)(=O)/C(C#N)=C/Nc1ncccn1	-2.3
COC(=O)c1ccc(C2c3c(oc4ccc(C)cc4c3=O)C(=O)N2c2ccccn2)cc1 (stereo not drawn)	1.2
CC(C)c1ccc(Nc2cc(=O)[nH]n2C)cc1	-1.8
CCOC(=O)C(NC(=O)c1cccc(Cl)c1)(Nc1ccccc1C)C(F)(F)F (stereo not drawn)	1.1
CCC12CN3CC(CC)(CN(C1)C3c1ccc(O)cc1O)C2=O (stereo not drawn)	0.45
COc1ccc(O)c(C2=Nc3ccccc3N=C(c3ccco3)C2)c1	2.4
Cc1cc(C)c2c(c1)-c1cc(C)nn1C(c1cccc(O)c1O)N2 (stereo not drawn)	30*
CCOC(=O)c1sc(NC(=O)C2CCCC2)c(C(=O)OCC)c1C	-0.74
Cc1onc(-c2ccccc2)c1C(=O)OCC(=O)c1ccccc1	2
FC(F)(F)c1cccc(Oc2nccnc2-c2noc(-c3cccs3)n2)c1	-1.7
CC1(C)CN=C(N(C(=O)Nc2cccc(Cl)c2)C2CCCCC2)S1	0.77
CC(NC(=O)C(=O)NC(C)C1COc2ccccc2O1)C1COc2ccccc2O1 (stereo not drawn)	-0.57
CC(Cc1c[nH]c2ccccc12)C(=O)O (stereo not drawn)	5*
COc1cccc2c1OC(c1ccc(F)cc1)C([N+](=O)[O-])=C2 (stereo not drawn)	3.9*
COc1ccc(C(=O)N=S2CCN(C(=O)c3ccc(Cl)cc3)CC2)cc1	0.1
CCc1ccc(OCc2nc(-c3ccncc3)no2)cc1	-1.2
CCOC(=O)c1c(NC(=O)CCC(=O)O)sc2c1CCCC2	2.2
COc1ccc2[nH]c(-c3ccc(-c4ccccc4F)cc3)c(C)c2c1	-0.38
O=C(CC1(O)C(=O)N(CCc2ccccc2)c2ccc(Br)cc21)c1ccco1 (stereo not drawn)	2.6
COc1ccc(C2CC(=O)NC(SC)=C2C#N)cc1 (stereo not drawn)	1.4
COc1cc(OC)cc(C(=O)Nc2nc3c(s2)Cc2cc(OC)ccc2-3)c1	-0.47
O=C(Cn1c(-c2cncs2)nc2ccccc21)Nc1ccc2c(c1)OCCO2	4.2*
Cc1c(S(=O)(=O)N(Cc2ccccn2)Cc2ccccn2)cnn1-c1ccccc1	-0.32
CCOC(=O)C1(C(F)(F)F)N=C(c2cccc(C)c2)OC(N2CCCCC2)=N1 (stereo not drawn)	0
SMILES	Dicer inh
COCn1c(COc2ccc3ccccc3c2)nc2ccccc21	1.4
Cc1ccc(-c2n[nH]c(=O)c3ccccc23)cc1S(=O)(=O)NC(C)C	3.6*
S=c1[nH]nc(Cn2nnc3ccccc32)o1	-1.4
S=C(Nc1ccccc1)N1c2ccccc2Sc2ccccc21	0.44
CSc1sc(-c2nc(C(C)(C)C)cs2)c2c1C(=O)CCC2	0.15
Cc1nc(-c2ccc(S(=O)(=O)Nc3ccc(Cl)cc3Cl)s2)cs1	-0.74

Source: PubChem BioAssay (Center for Chemical Genomics, University of Michigan)
